# Measured values as given in the supplement of paper PMC12808144.
# Unmarked numbers belong to inactive results.
# Experiments:
# NHEM-hTERT = experiment: cell viability relative to DMSO control (fraction of DMSO control); higher = less cytotoxic, active = 0.5 or less; conditions: 1 µM; 120 h
# Procedure, shortened: (§1)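 Patient-derived Mel-DCC-11, its resistant subline Mel-DCC-11-R (alone and with 8 µM of its selecting drug) and NHEM-hTERT immortalized melanocytes were exposed for 120 h to 315 approved anti-cancer drugs at 1 µM in duplicate. Luminescence was read with ATPlite 1step. Viability was normalised to vehicle controls and averaged over duplicates.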
# Mel-DCC-11-R = experiment: cell viability relative to DMSO control (fraction of DMSO control); higher = less cytotoxic, active = 0.8 or less; conditions: 1 µM, 120 h
# Procedure, shortened: as §1
SMILES,cell viability (NHEM-hTERT),cell viability (Mel-DCC-11-R; vemurafenib co-treatment 0 µM),cell viability (Mel-DCC-11-R; vemurafenib co-treatment 8 µM)
Cl.NNc1nncc2ccccc12 [Hydralazine hydrochloride],1.12,1.03,1.19
O=C(/C=C/c1ccc(O)cc1)c1ccc(O)cc1O [Isoliquiritigenin],0.982,,
COC(=O)N[C@H](C(=O)N1CC2(CC2)C[C@H]1c1ncc(-c2ccc3c(c2)C(F)(F)c2cc(-c4ccc5nc([C@@H]6[C@H]7CC[C@H](C7)N6C(=O)[C@@H](NC(=O)OC)C(C)C)[nH]c5c4)ccc2-3)[nH]1)C(C)C [Ledipasvir],1.26,1.13,0.51 (active)
CC(=O)O[C@]1(C(C)=O)CC[C@H]2[C@@H]3CCC4=CC(=O)CCC4=C3[C@@H](c3ccc(N(C)C)cc3)C[C@@]21C [Ulipristal acetate],0.967,1.13,1.04
CNC(=O)c1ccc(N2C(=S)N(c3ccc(C#N)c(C(F)(F)F)c3)C(=O)C2(C)C)cc1F [Enzalutamide],1.11,,
CC[C@@]1(O)C(=O)OCc2c1cc1n(c2=O)Cc2cc3cc(O)ccc3nc2-1 [10-Hydroxycamptothecin],0.731,,
CCN1CCN(Cc2ccc(Nc3ncc(F)c(-c4cc(F)c5nc(C)n(C(C)C)c5c4)n3)nc2)CC1 [Abemaciclib],0.921,1.38,0.669 (active)
Nc1nc(=O)c2c(CCc3ccc(C(=O)N[C@@H](CCC(=O)[O-])C(=O)[O-])cc3)c[nH]c2[nH]1.[Na+].[Na+] [Pemetrexed Disodium Hydrate],0.995,1.11,1.13
Cc1ccc(=O)n(-c2ccccc2)c1 [Pirfenidone],1.02,,
CC1CCC(C(C)C)C(O)C1 (racemic) [DL-Menthol],0.973,1.07,1.08
CCCCCCCCCCCC1=C(O)C(=O)C=C(O)C1=O [Embelin],1.01,1.07,1.15
O=c1[nH]c(=O)n(C2CCCO2)cc1F (stereo not drawn) [Tegafur],0.922,,
CS(=O)(=O)OCCCCOS(C)(=O)=O [Busulfan],1.14,,
CC1=C(/C=C/C(C)=C/C=C/C(C)=C/C(=O)O)C(C)(C)CCC1 [Tretinoin],0.953,,
CCCCc1nc2cc(/C=C/C(=O)NO)ccc2n1CCN(CC)CC [Pracinostat],0.747,0.699 (active),0.453 (active)
COc1ccc2cc3[n+](cc2c1OC)CCc1cc2c(cc1-3)OCO2 [Berberine],1.1,1.05,0.918
CC(C)(S)[C@@H](N)C(=O)O [Artamine],1.08,1.12,1.25
Nc1cccc2c1CN(C1CCC(=O)NC1=O)C2=O (stereo not drawn) [Lenalidomide],0.996,0.713 (active),1.01
Nc1nc(=O)c2c([nH]1)NCC(CNc1ccc(C(=O)N[C@@H](CCC(=O)[O-])C(=O)[O-])cc1)N2C=O.[Ca+2] (stereo partly drawn) [Calcium folinate],1.16,1.68,1.31
COc1cccc2c1C(=O)c1c(O)c3c(c(O)c1C2=O)C[C@@](O)(C(=O)CO)C[C@@H]3O[C@H]1C[C@H](N)[C@@H](O)[C@H](C)O1.Cl [Epirubicin hydrochloride],0.647,0.426 (active),0.183 (active)
Nc1ccccc1NC(=O)c1ccc(CNC(=O)OCc2cccnc2)cc1 [Entinostat],0.554,0.989,1.01
COc1cc2ncnc(Nc3ccc(F)c(Cl)c3)c2cc1OCCCN1CCOCC1 [Gefitinib],0.905,0.893,0.629 (active)
CCCC(=O)O[C@]1(C(=O)CO)CC[C@H]2[C@@H]3CCC4=CC(=O)CC[C@]4(C)[C@H]3[C@@H](O)C[C@@]21C [Hydrocortisone butyrate],0.973,1.21,1.14
CCCCCCCCCCCCCC(=O)[O-].CCCCCCCCCCCCCC(=O)[O-].N[C@@H]1CCCC[C@H]1N.[Pt+2] [Miriplatin],1.03,1.04,1.03
